# Values joined by “and” are separate entries in the source; they are usually repeats but may differ in a detail not shown here. Identical values can stand only once. Records with an inconclusive call do not appear. Where a call stands in place of a potency, no number is given. Some structures have more than one record in an assay (separate samples or runs), and their calls can disagree. Active and inactive are the calls of the source. Calls come from the whole dose curve; as a rule, active = well fitted cell-killing curve with a large enough effect in the repeat runs; inconclusive = weak or mixed curves, or effect the other way; inactive = flat fitted curve, though single readings scatter.
# Test: qHTS assay to identify small molecule agonists of the estrogen receptor beta (ER-beta) signaling pathway - cell viability counter screen (AID 1259380); note: nearly all actives have a fitted effect of over 30% in size
# Conditions: ER-beta-bla HEK293T viability, CellTiter-Glo luminescence, 16 h; series mostly up to 92.4 µM; activity change, negative = cytotoxicity: at the top concentration
# Description: National Center for Advancing Translational Sciences [NCATS]
# NIH Chemical Genomics Center [NCGC]
# U.S. Environmental Protection Agency [EPA]
# National Institutes of Environmental Health Sciences [NIEHS]
# National Toxicology Program [NTP]
# U.S. Food and Drug Administration [FDA]
# Estrogen receptor (ER), a nuclear hormone receptor, plays an important role in development, metabolic homeostasis and reproduction. Two subtypes of ER, ER-alpha and ER-beta, have similar expression patterns with some uniqueness in both types. Endocrine disrupting chemicals (EDCs) and their interactions with steroid hormone receptors like ER causes disruption of normal endocrine function. To identify the compounds that activate ER signaling, an ER beta-UAS-bla GripTite cell line (Life Technologies, Madison, WI, USA) containing a beta-lactamase reporter gene under the control of an UAS response element was used to screen Tox21 10K compound library. The cytotoxicity of the Tox21 compound library against the ER-beta-bla cell line was tested in parallel by measuring the cell viability using CellTiter-Glo assay in the same wells.
# Tox21 Assay Protocol Summary:
# ER-beta-UAS-bla HEK293T cells were dispensed at 2,000 cells/5 uL of assay medium containing 2% charcoal stripped FBS per well into black wall/clear-bottom 1536-well plates using a Multidrop Combi (ThermoFisher Scientific, Waltham, MA) dispenser. After the assay plates were incubated at a 37C and 5% CO2 for 6 hr, 23 nL of compounds dissolved in DMSO, positive controls or DMSO only was transferred to the assay plate by a Pintool station (Kalypsys, San Diego, CA). The plates were incubated at 37C and 5% CO2 for 16 hr. Then 1 uL of LiveBLAzerTM B/G FRET substrate was added using a BioRAPTR FRD (Flying Reagent Dispenser, Aurora Discovery, San Diego, CA) and then the plates were incubated at room temperature for 2 hours, and fluorescence intensity was measured by an Envision plate reader (PerkinElmer, Shelton, CT). For cell viability readout that measures cytotoxicity, 4 uL/well of CellTiter-Glo reagent was added into the assay plates using a FRD. After 30 min incubation at room temperature, the luminescence intensity in the plates was measured using a ViewLux (PerkinElmer) plate reader.
# Potency is the fitted concentration of half-maximal effect.
Structure (SMILES),Potency,"activity change, negative = cytotoxicity"
CN(C)C=O,inactive,
COC(=O)C1CCC(C(=O)OC)CC1 (stereo not given),inactive,
C1CNCCN1,inactive,
CC1=NN(c2ccccc2)C(=O)C1,inactive,
CC(=O)CCC(C)C,inactive,
CCCCCCCCOc1ccc(C(=O)c2ccccc2)c(O)c1,inactive,
CCOC(=O)C(C)(C)Oc1ccc(Cl)cc1,inactive,
CC(C)(C)CC(C)(C)c1ccc(O)c(-n2nc3ccccc3n2)c1,27.7 µM (active),
CN(C)Cc1cc(CN(C)C)c(O)c(CN(C)C)c1,inactive,
OCCCc1ccccc1,inactive,
C#C[C@]1(O)CC[C@H]2[C@@H]3CCC4=CC(=O)CC[C@@H]4[C@H]3CC[C@@]21CC,inactive,
COC(=O)c1ccc(O)cc1,inactive,
CCCCCCCC(=O)OCC(O)CO (stereo not given),inactive,
O=C(O)CN(CC(=O)O)CC(=O)O,inactive,
C=C(C)OC(C)=O,inactive,
CC1(C)O[C@@H]2[C@@H](CO[C@@]3(COS(N)(=O)=O)OC(C)(C)O[C@@H]23)O1,inactive,
C[C@]12CC[C@@H]3c4ccc(O)cc4CC[C@H]3[C@@H]1CCC2=O,,-9.87% [at 42.5 µM] (inactive)
NC(=O)N/N=C/c1ccc([N+](=O)[O-])o1,inactive,
C[C@]12CC[C@@H]3c4ccc(O)cc4C[C@@H](CCCCCCCCCS(=O)CCCC(F)(F)C(F)(F)F)[C@H]3[C@@H]1CC[C@@H]2O (stereo not given in full),9.68 µM (active) and 14.3 µM (active) and 8.41 µM (active),
C=C(C)C(N)=O,,0.132% (inactive)

Structure (SMILES),Potency,"activity change, negative = cytotoxicity"
O=C1OC(c2ccc(O)cc2)(c2ccc(O)cc2)c2ccccc21,54.1 µM (active) and inactive,
CCCCOCCOCCSC#N,inactive,
CCOCCO,inactive,
C/C=C/c1ccc(O)c(OC)c1,inactive,
O=C(O)CCCCC1CCSS1 (stereo not given),inactive,
CCCCC/C(C=O)=C\c1ccccc1,inactive,
CCCCOC(=O)CCCCCCCCC(=O)OCCCC,inactive,
COCCOCCOC,inactive,
Cc1c(N(C)C)c(=O)n(-c2ccccc2)n1C,inactive,
CC1=C(/C=C/C(C)=C/C=C/C(C)=C/C(=O)O)C(C)(C)CCC1,19.4 µM (active) and 21.7 µM (active) and 15 µM (active),
CC(O)COc1ccccc1 (stereo not given),inactive,
O=c1cc[nH]c(=O)[nH]1,inactive,
Nc1cccc(N)c1,inactive,
CO[C@H]1C=CO[C@@]2(C)Oc3c(C)c(O)c4c(O)c(c(/C=N/N5CCN(C)CC5)c(O)c4c3C2=O)NC(=O)/C(C)=C\C=C[C@H](C)[C@H](O)[C@@H](C)[C@@H](O)[C@@H](C)[C@H](OC(C)=O)[C@@H]1C,inactive,
NC(=O)NO,,-1.27% [at 42.5 µM] (inactive)
CC(C)=CCC/C(C)=C/CO,inactive,
NC(=O)N1c2ccccc2C=Cc2ccccc21,inactive,
O=c1c(-c2ccc(O)cc2)coc2cc(O)cc(O)c12,13.7 µM (active),
O=C(O)Cc1cccc2ccccc12,inactive,
CCCCNC(=O)NS(=O)(=O)c1ccc(N)cc1,inactive,

# From PubChem BioAssay (Tox21)
